The results in this text go back to PubChem BioAssay AID743449 (Broad Institute, 2014).

Among all 9,900 compounds or so, about 90 (0.9%) were called active. Inconclusive results (about 2%) are left out. This is one part of a sample in which actives are shown more often than they occur. Values without a mark were called inactive.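 Rule for the calls: active = mean normalized replicate activity at least 50 and at least half of replicates each reaching 50; inconclusive = only one of the two criteria met; inactive = neither criterion met.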

The nature of this assay: reduction of CTGF mRNA in DLD1 cells – DLD1 colon cancer cells, RT-qPCR, single point, primary screen (AID 743449).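 Note: 0% = neutral control wells and 100% = dasatinib control wells; higher means stronger suppression of CTGF expression like dasatinib.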 The conditions noted are these: 24 h, at 12.5 µM, hits give high values. (Quantitative PCR measures a nucleic acid by following its amplification.)
For `COCC(=O)N1CC[C@@H]2[C@@H](CO)Nc3ccc(C#Cc4ccc(F)cc4)cc3[C@@H]21`, the inhibition (as a rule, the relative decrease from the control value, in per cent) was 12.9%.

With `C[C@@H]1CCCCO[C@@H](CN(C)CC2CCCCC2)[C@@H](C)CN([C@@H](C)CO)C(=O)c2cc(NS(C)(=O)=O)ccc2O1`, the inhibition is 2.58%.

For `COc1cccc(-c2ccc([C@@H]3[C@@H](C#N)N(C(=O)Cc4ccncc4)[C@@H]3CO)cc2)c1`, the inhibition was 50.4% (active).

As to `C[C@H]1CN([C@@H](C)CO)C(=O)c2cccc(NC(=O)c3nc4ccccc4s3)c2O[C@@H]1CN(C)C(=O)Nc1ccc2c(c1)OCO2`, the inhibition is 78.9% (active).

Regarding `C[C@@H]1CN([C@H](C)CO)C(=O)CCCn2nncc2CO[C@H]1CN(C)Cc1ccc(C(=O)Nc2ccccc2N)cc1`, the inhibition was -132%.

As to `COCC(=O)N1CC[C@@H]2[C@H](CO)Nc3ccc(C#Cc4ccc(F)cc4)cc3[C@@H]21`, the inhibition is 51.2% (active).

For the molecule `O=C(C[C@@H]1CC[C@@H]2[C@H](COC[C@@H](O)CN2C(=O)c2cnccn2)O1)N1CCN(c2ccccc2)CC1`, the inhibition was -2.5%.

With `CO[C@@H]1CC[C@H]2CCOc3ccc(C#N)cc3C(=O)N(C)C[C@@H](c3ccccc3)CC(=O)N(C)C[C@@H]1O2`, the inhibition was -20.2%.

Regarding `COc1ccc(S(=O)(=O)Nc2ccc3c(c2)C(=O)N([C@H](C)CO)C[C@H](C)[C@H](CN(C)S(=O)(=O)c2ccc(Cl)cc2)OCCCC[C@@H](C)O3)cc1`, the inhibition is -2.26%.

In the case of `COc1cccc(NC(=O)C[C@@H]2CC[C@@H]3[C@H](COc4ccc(NS(=O)(=O)c5cccc(F)c5)cc4C(=O)N3C)O2)c1`, the inhibition is -76.5%.

In the case of `C[C@@H]1CN([C@H](C)CO)C(=O)c2cccc(NC(=O)c3nc4ccccc4s3)c2O[C@H]1CN(C)C(=O)Nc1ccc2c(c1)OCO2`, the inhibition is 73% (active).

In the case of `C/C=C/c1ccc([C@@H]2[C@@H](C#N)N(c3nc(CC)cs3)[C@@H]2CO)cc1`, the inhibition was 44.5%.

Consider `C[C@@H]1CN([C@H](C)CO)C(=O)Cc2cc(NC(=O)C3CCCCC3)ccc2O[C@H]1CN(C)Cc1ccc(Cl)c(Cl)c1`, for which the inhibition is -7.16%.

In the case of `CO[C@H](CN(C)S(=O)(=O)c1ccc(C)cc1)[C@@H](C)CN([C@H](C)CO)S(=O)(=O)c1cccc(Cl)c1`, the inhibition was 32.6%.

Take `COc1ccccc1NC(=O)N1CCCCN2[C@H](CO)[C@H](c3ccc(-c4cccc(C#N)c4)cc3)[C@H]2C1`: the inhibition was 19.1%.

With `C[C@@H]1CN([C@@H](C)CO)C(=O)c2cccc(NS(=O)(=O)c3ccc(F)cc3)c2O[C@@H]1CN(C)Cc1ccc(Cl)c(Cl)c1`, the inhibition is -11.4%.
